In PubChem BioAssay AID1745845 (National Center for Advancing Translational Sciences (NCATS), 2022):
Where “and” joins values, the source holds several entries; their conditions need not be identical. Identical values can stand only once. About 2,600 (0.72%) of roughly 360,000 compounds were called active. Roughly 5% stayed inconclusive and do not appear here. Many of the other results were omitted from the sample, so actives are more common in it than they were. Values without a mark were called inactive. Calls follow the shape of the dose curve; as a rule, active = well fitted inhibition curve with a large enough effect; inconclusive = small, poorly fitted or top-dose-only effect; inactive = no such curve, though single readings can be large or run the other way.

Test: Primary qHTS for Inhibitors of ATXN expression; also: nearly all actives have a fitted effect of over 55% in size
Details: HEK-293 ATXN2-luciferase reporter, luminescence, 24 h; series mostly up to 57 µM; activity change, negative = inhibition: at the top concentration
Summary of the method: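 qHTS (up to 57 uM final) was run with 24 h compound exposure of reporter cells at 37 °C. Each well was multiplexed: SteadyGlo luminescence measured ATXN2-luciferase expression after a fluorogenic Gly-Phe-AFC viability readout (25 uM final).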
% is scaled to controls: 0 for no effect and ±100 for the full control effect; potency is read from the fitted curve at half-maximal effect.

| SMILES | Potency | activity change, negative = inhibition |
| --- | --- | --- |
| Cc1ccc(NC(=O)c2cccc(S(=O)(=O)N3CCCc4ccccc43)c2)nc1 | – | -32.7% |
| O=C(Nc1ccccc1Cl)/C(Cl)=C(\Cl)S(=O)c1ccccc1 (centres undefined) | 3.55 µM (active) | – |
| COc1ccc(-n2nc3c(N4CCC(C(=O)NCc5ccccc5)CC4)nnc(C)c3c2C)cc1 | – | -22.4% |
| CN(C)C(=O)c1cccc(-c2cnc3sc(NCc4ccc5c(c4)OCO5)nn23)c1 | – | -19% |
| CCOC(=O)c1ccc(NC(=O)CCn2cnnn2)cc1 | – | 10.7% |
| CC(C)(C)CC(C)(C)NCC(O)COCCOc1ccc(Br)cc1 (centres undefined) | 22.4 µM (active) | – |
| Cc1cc(Nc2cc(CN3CCOCC3)c3nc(C)c(Cc4ccc(Cl)cc4F)n3n2)n[nH]1 | 19.3 µM (active) | – |
| CN(CC(=O)Nc1ccccc1F)S(=O)(=O)c1ccc2c(c1)c(=O)n(C)c(=O)n2C | – | 1.48% |
| CC(C)Cn1c(C2CC(=O)N(c3ccccc3Cl)C2)nc2ccccc21 (centres undefined) | – | 0.8% |
| CN(C)CCN(C(=O)C1CCCCC1)c1nc2cc3c(cc2s1)OCO3 | – | -25.9% |
| COc1cc(C(CCN2CCN(c3ccccc3)CC2)c2c(OC)cc(OC)c3ccc(=O)oc23)cc(OC)c1OC (centres undefined) | – | -2.17% |
| C=CCN(CC=C)C(=O)CN1C(=O)c2ccccc2C1=O | – | 4.2% |
| CC(C)Oc1ccc(CN2CCC(n3nccc3NC(=O)c3cccnc3)CC2)cc1 | – | -14.9% |
| CCc1ccc(CNC(=O)C2CCN(c3nnc(C)c4c(C)n(-c5ccc(C)cc5)nc34)CC2)cc1 | 31.6 µM (active) | – |
| CCN(CC)CCOC(=O)c1ccc(NC(=O)CNC(=O)c2ccccc2)cc1 | – | 2.24% |
| OC(c1ccccc1)(c1ccccc1)C1CCN(CCCOc2ccccc2)CC1 | – | 0% |
| CCc1nc2c(OCCC3CCCCC3)cccn2c1N(C)C(=O)c1ccco1 | – | 0% |
| COc1ccccc1OCCNCC(O)COc1cccc2[nH]c3ccccc3c12 (centres undefined) | 28.2 µM (active) | – |
| Cc1ccc(S(=O)(=O)c2nnn3c2nc(N2CCN(c4ccccc4F)CC2)c2cc(Cl)ccc23)cc1C | – | 4.45% |
| Cc1cc(O)ccc1-c1cc(C(=O)NCc2cc(C(F)(F)F)cc(C(F)(F)F)c2)[nH]n1 | – | -9.72% |
| Cc1cc(C)cc(Nc2ncnc3onc(-c4ccc(F)cc4)c23)c1 | – | -1.61% |
| O=[N+]([O-])c1ccccc1/C=C/CN1CCCC(CO)C1 (centres undefined) | – | -14.6% |
| CCOC(=O)/C(=C\c1ccc([N+](=O)[O-])cc1)C(=O)c1cc(C(C)=O)c(Nc2ccccc2)s1 | 8.91 µM (active) | – |
| CN1C(=O)C[C@H](C(=O)N[C@@H](Cc2cnc[nH]2)C(=O)N2CCC[C@@H]2C(N)=O)NC1=O | – | 2.37% |
| C=CCn1c(COc2cccc3cccnc23)nnc1SCC(=O)OC | – | 9.7% |
| COc1ccc(C(=O)Nc2nc(-c3ccc(S(=O)(=O)N4CCOCC4)cc3)cs2)cc1 | 25.1 µM (active) | – |

| SMILES | Potency | activity change, negative = inhibition |
| --- | --- | --- |
| Cc1cc(Br)cn2c(Cc3cccc(F)c3)c(-c3cccc(Br)c3)nc12 | – | 0% |
| Cc1cccc(C(=O)NCCc2nc3ccccc3n2Cc2ccccc2Cl)c1 | – | -3.57% |
| CC1(C)[C@H](O[C@H]2O[C@H](C(=O)O)[C@@H](O)[C@H](O)[C@H]2O[C@@H]2O[C@H](C(=O)O)[C@@H](O)[C@H](O)[C@H]2O)CC[C@@]2(C)[C@H]1CC[C@]1(C)[C@H]2C(=O)C=C2[C@H]3C[C@@](C)(C(=O)O)CC[C@]3(C)CC[C@]21C | – | -2.97% |
| CCOc1ccc(CNCCSc2nnnn2C)cc1 | – | 8.83% |
| CCC(C)Cn1c(O)cc2nn(-c3nc4ccccc4s3)c(=O)c-2c1C (centres undefined) | 14.1 µM (active) | – |
| CCCCN(CC)C(=S)Nc1ccc2nc3n(c(=O)c2c1)CCCCC3 | – | 1.25% |
| O=[N+]([O-])c1ccccc1/C=C/CN1CCC(O)CC1 | – | -12.1% |
| CSc1nc(-c2ccccc2Cl)nc2c1Cc1c(CO)cnc(C)c1O2 | – | -8.24% |
| NN=C(NN=Cc1ccccc1)c1ccccc1 | – | 59.1% |
| CC(=O)c1cccc(-c2cnc3c(NC=O)cc(-c4cccc(C(=O)N(C)C)c4)cn23)c1 | – | -7.72% |
| CCOC(=O)[C@]12CCCC=C1N(Cc1cccc3ccccc13)C(=O)[C@H](CC(=O)NCC13CC4CC(CC(C4)C1)C3)C2 | – | -16.8% |
| CC(C)(c1ccccc1)c1ccc(OCCN2CCCC2)cc1 | – | -18.9% |
| COc1ccc(-c2nc3ccccc3o2)cc1NC(=O)c1cc([N+](=O)[O-])ccc1N1CCOCC1 | – | 14.3% |
| CO[C@]1(NC(=O)CSC(F)F)C(=O)N2C(C(=O)O)=C(CSc3nnnn3CCO)CO[C@H]21 | inactive | – |
| CC(C)(C)c1ccc(S(=O)(=O)Nc2ccc(O)c(Sc3nc4ccccc4s3)c2)cc1 | – | -25.6% |
| Cc1ccc2[nH]c(=O)c(CN(CC3COCCO3)C(=O)Nc3ccccc3C)cc2c1 (centres undefined) | – | -15.9% |
| Cc1ccc(CNC(=O)CCc2c(C)nc3c(c(C)nn3-c3ccccc3)c2C)cc1 | – | 5.92% |
| Cc1ccc(-c2nc(S(=O)(=O)c3ccc(C)cc3)c(N3CCCCCC3)o2)cc1 | – | -8.34% |
| NCC[C@H](O)C(=O)N[C@@H]1C[C@H](N)[C@@H](O[C@H]2O[C@H](CN)[C@@H](O)[C@H](O)[C@@H]2O)[C@H](O)[C@@H]1O[C@H]1O[C@H](CO)[C@@H](O)[C@H](N)[C@@H]1O | – | 0.946% [at 0.709 µM] |
| COc1cc(OC)c2ccc(=O)oc2c1C(CCN1CCN(c2ccccc2)CC1)c1ccc2c(c1)OCO2 (centres undefined) | – | -17.9% |
| COc1ccccc1CNC(=O)CS(=O)(=O)c1cccc2nsnc12 | – | 14.6% |
| CC1=C(C(=O)N(C(C)C)C(C)C)CC(CC(=O)NCCCCc2ccccc2)C(=O)N1CCC1=CCCCC1 (centres undefined) | – | -11.7% |
| CC1=NNC(=O)C1CCC(=O)N/N=C(\C)c1ccc(Cl)cc1 (centres undefined) | – | 1.5% |
| CCOc1cc(C2C(C(=O)Nc3ccc(OC)cc3)=C(C)Nc3nc(SC)nn32)ccc1O (centres undefined) | – | 0% |
| O=C(CC(NCc1cccnc1)C(=O)O)Nc1ccc(O)cc1 (centres undefined) | – | 10.3% |
| CCOC(=O)C1=C(c2ccc(OC)cc2)C(=O)c2ccccc2C1=O | 5.01 µM (active) | – |

| SMILES | Potency | activity change, negative = inhibition |
| --- | --- | --- |
| CC(=O)N1CCCc2cc(S(=O)(=O)CCC(=O)N3CCN(c4ccccc4)CC3)ccc21 | – | -7.04% |
| COc1ccccc1N1CCN(c2ncnc3onc(-c4ccc(F)cc4)c23)CC1 | – | 10.9% |
| COc1ccc(Sc2ccc(NC(=O)c3cccc(Cl)c3)cc2C#N)cc1 | – | -0.357% |
| CCOc1ccc(NC(=O)Cn2c(C)ccc(C#N)c2=O)cc1 | – | -0.689% |
| COc1ccc(-c2ccc(CN3C(CC(C)C)C(=O)N(Cc4cn(CC5CCCCC5)nn4)CCS3(=O)=O)cc2)cc1 (centres undefined) | – | -17.1% |
| O=C(O)c1cc([N+](=O)[O-])c(Nc2cccc3ccccc23)c([N+](=O)[O-])c1 | – | 46.8% |
| COc1ccc(/C=C2\SC(=O)N(CCC(=O)NC3CCS(=O)(=O)C3)C2=O)cc1 (centres undefined) | – | 24.1% |
| CCOc1ccc(Nc2oc(/C=C/c3ccc(F)cc3)nc2C#N)cc1 | – | -1.28% |
| O=C(Nc1ccnn1C1CCN(Cc2cccc(OCCO)c2)CC1)C1CCCC1 | – | 6.2% |
| CC1CCCCC1NC(=O)/C(C#N)=C/C=C/c1ccccc1[N+](=O)[O-] (centres undefined) | 3.16 µM (active) | – |
| Cn1c(=O)[nH]c(=O)c2c1nc(NCCc1ccccc1)n2Cc1ccc(F)cc1 | – | 7.78% |
| Cc1cc(C)cc(NS(=O)(=O)c2cc3c(cc2C)NC(=O)CO3)c1 | – | -22.7% |
| Cc1ccc(NC(=O)C(Cc2ccccc2)NS(=O)(=O)c2ccc3c(c2)oc(=O)n3C)cc1C (centres undefined) | – | 11.9% |
| CC(=O)O[C@]1(C(C)=O)CC[C@@H]2[C@@H]3C[C@H](C)C4=CC(=O)CC[C@]4(C)[C@H]3CC[C@@]21C | – | 11.3% |
| O=C(O)CSc1c2c(nc3cc(C(=O)Nc4cccc(C(F)(F)F)c4)ccc13)CCCC2 | – | 1.19% |
| COc1ccc(CCNS(=O)(=O)c2cccc3cccnc23)cc1OC | – | 1.2% |
| CCCCOc1ccc(CN2C(=O)C(=O)c3cc(Br)cc(C)c32)cc1OC | 31.6 µM (active) | – |
| CN1CC[C@H](c2c(O)cc(O)c3c(=O)cc(-c4ccccc4Cl)oc23)[C@H](O)C1 | 31.6 µM (active) | – |
| O=C(Nc1nnc(-c2ccccc2F)s1)c1ccccc1F | – | -3.39% |
| COc1cccc(NC(=O)c2csnn2)c1 | – | 20.7% |
| CC[C@H]1CN2CCc3cc(OC)c(OC)cc3[C@@H]2C[C@@H]1C[C@H]1NCCc2cc(OC)c(OC)cc21 | 1.41 µM (active) and 112 nM (active) | – |
| O=C(NC1=CC(=O)c2ccccc2C1=O)c1ccccc1 | 7.94 µM (active) | – |
| O=C(NCC12CC3CC(CC(C3)C1)C2)c1cc2nc(-c3ccccc3)cc(C(F)(F)F)n2n1 | – | 12.1% |
| Cn1c(=O)nc2n(-c3ccc(Br)cc3)c3cccc(Cl)c3cc-2c1=O | – | 0.426% |
| COc1cccc(CNCCc2c[nH]c3ccccc23)c1OCc1ccccc1F | 20 µM (active) | – |
| O=C1Nc2ccccc2NC(c2ccc3c(c2)OCO3)=C1N(Cc1ccc(F)cc1)C(=O)c1ccco1 | – | -10.1% |

| SMILES | Potency | activity change, negative = inhibition |
| --- | --- | --- |
| Cc1ccccc1-c1nc(SCC(=O)N(C)c2ccccc2)c2c(=O)n(C)c(=O)n(C)c2n1 | – | 6% |
| CC(C(C)N1CC(=O)NC(=O)C1)N1CC(=O)NC(=O)C1 (centres undefined) | – | -9.63% |
| CCCCNC(=O)C1CCCN(c2nnc(C)c3c(C)n(-c4ccc(Cl)cc4)nc23)C1 (centres undefined) | – | -7.69% |
| CCS(=O)(=O)N1CCc2cc(C(=O)NCc3ccc(OC)cc3)ccc21 | – | 11.1% |
| COc1ccccc1-n1nnnc1S(=O)(=O)Cc1ccc(Cl)cc1 | 14.1 µM (active) | – |
| CCOC(=O)C(NC(C)=O)C(=O)Nc1ccc(OC)cc1 (centres undefined) | – | -27.3% [at 11.3 µM] |
| Cc1c(Cl)c([N+](=O)[O-])nn1Cc1ccc(C(=O)N/N=C\c2cc(Cl)ccc2O)o1 | 2.82 µM (active) | – |
| CC=C(C(=CC)c1ccc(O)cc1)c1ccc(O)cc1 | – | -13.1% |
| COc1cc(C(=O)OC(C)C(=O)NCC2CCCCC2)cc(NC(=O)c2ccco2)c1OC (centres undefined) | 25.1 µM (active) | – |
| Fc1ccc(-n2ncc3c(Nc4ccc(Oc5ccccc5)cc4)ncnc32)cc1 | – | 17.8% |
| COc1cc(NC(=O)c2[nH]cnc2C(N)=O)cc(C(=O)Nc2cccc(C(F)(F)F)c2)c1 | 10 µM (active) | – |
| CCCOc1cccc(C(=O)Nc2cccc(NC(=O)c3ccc(C(C)(C)C)cc3)c2)c1 | – | 31.1% |
| COc1ccc(Cl)cc1N(C)C(=O)c1cc2c(=O)oc3ccc(C)cc3c2s1 | – | 6.73% |
| COc1ccc(OCC(O)CNCCNc2nccc(C(F)(F)F)n2)cc1 (centres undefined) | – | -14.1% |
| O=C(NCc1ccc(F)cc1)c1ccc2nc(N3CCCCC3)sc2c1 | – | 8.82% |
| O=C(CSc1nc2c(c(=O)[nH]1)CN(Cc1ccc3c(c1)OCO3)CC2)Nc1cc(F)ccc1F | – | 15.6% |
| COc1cccc(NC(=O)Cn2c(=O)cc(C)c3c(C)nn(-c4cccc(F)c4)c32)c1 | – | 10.1% |
| COc1cc2c(cc1OC)CN(CC(=O)Nc1ccc(F)cc1)CC2 | – | -13.5% |
| Oc1ccc2ccccc2c1N=Nc1nccs1 | 3.55 µM (active) | – |
| COC(=O)/C=C(/C)N | – | -1.98% |
| Cc1oc2ccc(O)c(CN3CCCCC3)c2c1C(=O)Nc1cccc(C(F)(F)F)c1 | 28.2 µM (active) | – |
| COc1ccc(/C=C2/SC(=O)N(CCCCCC(=O)Nc3ccccc3C(=O)O)C2=S)cc1 | 10 µM (active) | – |
| CON=C(C(=O)N[C@@H]1C(=O)N2C(C(=O)OCOC(=O)C(C)(C)C)=C(C=Cc3scnc3C)CS[C@H]12)c1csc(N)n1 | – | 6.17% |
| CCC(=O)Nc1nnc(S(=O)(=O)N2CCCc3ccccc32)s1 | – | 6.98% |
| CCCCC(O)(CCCC)C(=O)NN(C(=O)CCl)c1ccccc1 | – | -25.2% |
| O=C(NNc1c2ccccc2nc2ccccc12)c1cc2ccccc2cc1O | – | -18.3% |
